# Results: PubChem BioAssay (NCI)
# About 83,000 compounds went through this panel and 20% of them were active in at least one assay; those are over-represented in the sample as a whole.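 In brief: 96-well plates, 48 h treatment, single concentration, percent growth endpoint.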 Unmarked numbers belong to inactive results. Activity calls are given as the source filed them.
# System: OVCAR-5 ovarian
# Experiment: NCI-60 one-dose screen, 48 h (100 = growth as untreated, 0 = no growth, -100 = all killed)
# Details: 10 µM unless noted
# Protocol: Growth inhibition of the OVCAR-5 human tumor cell line is measured as a screen for anti-cancer activity. Cells are grown in 96 well plates and exposed to the test compound for 48 hours. Compounds are tested at a single concentration, which is 10^-5 M for most compounds. The reported endpoint is percent growth (GI% or GIPRCNT), where numbers from 0 - 100% represent growth inhibition, and numbers from -100% - 0 represent cell death. For example, a value of 40 represents 60% growth inhibition. A value of 0 means no net growth occurred over the course of the experiment. A value of -40 indicates 40% of cells at the beginning of the experiment died by the end of the experiment. A value of -100 means all cells are dead at the end of the experiment.
# NCI-60 Human Tumor Cell Lines Screen was performed using the standard one-dose NCI protocol, which is described in more detail at https://dtp.cancer.gov/discovery_development/nci-60/default.htm.
# Compounds with GIPRCNT values below 10 were considered active. Activity score was based on GIPRCNT using the following formula: […]
# Score is 0 for GIPRCNT values of 100 or above, 50 for GIPRCNT values of 0, and 100 for GIPRCNT values of -100.
row,SMILES,growth
1,CN(Cc1cccnc1)N=O,99.8%
2,CN1CCN(C(=O)COc2ccc(/C=C3\CC4C5CC=C6CC(Cl)CCC6(C)C5CCC4(C)C3=O)cc2)CC1 (stereo not given),99.7%
3,Cc1ccc2oc(=O)c3c(c2c1)OC(N)=C(C#N)C3c1ccco1 (stereo not given),102%
4,CCC1CN1P(=O)(OCCOC)N1CC1CC (stereo not given),103%
5,CC(=O)Nc1ccc(Cc2ccc(NC(C)=O)cc2)cc1,90.7%
6,C=CCN1C(=O)C(CC)(CCC(C)C)C(=O)NC1=S (stereo not given),112%
7,O=S(=O)(Cl)c1ccccc1 (tested in a mixture with another compound),93.7%
8,COc1cc(C2CC(=O)Nc3nc(N)[se]c32)cc(OC)c1OC (stereo not given),93.4%
9,C[C@]12CCc3sc(-c4ccc(Cl)cc4)nc3C1=CC[C@@H]1[C@@H]2CC[C@]2(C)C(=O)CC[C@@H]12,98.2%
10,COc1cc(CNCCc2ccc(Cl)cc2)cc(OC)c1O,86.7%
11,CNC(=O)Oc1cccc(OC)c1,113%
12,O=C(O)C1(Br)CC12c1ccccc1-c1ccccc12 (stereo not given),104%
13,CC1(C)CC(=O)CC(C)(C)N1N=O,104%
14,C[C@@H]1O[C@@H](O[C@H]2CC[C@@]3(C)[C@H](CCC4[C@@H]3C(O)C[C@]3(C)[C@@H](c5ccc(=O)oc5)CC[C@]43O)C2)[C@H](O)[C@H](O)[C@H]1O (stereo not given in full),-92% (active)
15,Cc1ccccc1O,121%
16,CCCCn1cc(C(=O)/C(C#N)=C/c2cc3ccccc3nc2Cl)c2cc(OC)ccc21,102%
17,N#C[Se]CCN1C(=O)C2C(C1=O)[C@H]1C=C[C@@H]2S1 (stereo not given in full),14.7%
18,C[CH2][Sn]([CH2]C)([CH2]C)[NH]S(=O)(=O)c1ccc(C)cc1,114%
19,CCC(/C=C(C)/C=C/C(=O)c1c(O)c(-c2ccc(O)cc2)c[nH]c1=O)CO (stereo not given),134%
20,COc1ccc(C(=O)c2ccc([As]=O)cc2)cc1 (stereo not given),-84.2% (active)

row,SMILES,growth
1,CC(=O)O[C@H]1CCC2C3CCC4=C/C(=N/O)CCC4(C)C3CCC21C (stereo not given in full),99.5%
2,CC1=C(SCCC(=O)OCC(=O)NCCC[Te]c2ccccc2)C(=O)c2ccccc2C1=O,-0.604% (active)
3,O=C(/C=C/c1ccccc1)N[C@@H](CO)Cc1cnc[nH]1,98.3%
4,CC(=O)Nc1ccc(C=C2C(=O)NC(=O)NC2=O)cc1,107%
5,COP(=S)(OC)Oc1ccc(SC)c(C)c1,93.2%
6,N#CC1=C(N)Oc2cc3c(cc2C1c1cccs1)OCO3 (stereo not given),52.2%
7,N#Cc1ncc(/N=C/c2ccc(N(CCCl)CCCl)cc2)s1,100%
8,CCN1CC2(CN(CC)C1=S)C(=O)NC(=O)NC2=O,114%
9,CC1([N+](=O)[O-])COP(=O)(Nc2ccc(F)cc2)OC1 (stereo not given),106%
10,O=S(=O)(F)c1ncnc2nc[nH]c12,90.7%
11,C[CH2][Pb]([CH2]C)([CH2]C)[O]C(=O)COC,-4.48% (active)
12,O=C(O)CNC(=O)c1ccccc1,98.6%
13,COC[CH2][Hg][C]#[C][Hg][CH2]COC,116%
14,Cc1cc(NC(=O)/C=C/c2ccc([N+](=O)[O-])cc2)ccc1S(=O)(=O)F,113%
15,O=C(CCF)c1ccc(O)cc1,96.7%
16,O=C(N/N=C/c1ccc(N(CCCl)CCCl)cc1)c1cc(=O)[nH]c(=O)[nH]1,134%
17,OC1CCCCC1N1CCC(c2ccccc2)CC1 (stereo not given),107%
18,CC(=O)C1C(=O)N(C)C(=O)N(C)C1=O,99.7%
19,COc1ccc(OC)c(/C=C(/C)[N+](=O)[O-])c1,108%
20,S=P(N1CCCCCC1)(N1CC1)N1CC1,107%
